Compound activity (PubChem)
D2 antagonist = D2 dopamine receptor (human) antagonism; P14416; actives 2% (n = 340,000); inhibition, % at 10 µM; AID 485344; HEK293 TREx D2 cells, calcium flux, dopamine EC80; in the data active = inhibition above about 30%; inactive = below that, where a call was filed
Target sequence (P14416 whole entry, looked up): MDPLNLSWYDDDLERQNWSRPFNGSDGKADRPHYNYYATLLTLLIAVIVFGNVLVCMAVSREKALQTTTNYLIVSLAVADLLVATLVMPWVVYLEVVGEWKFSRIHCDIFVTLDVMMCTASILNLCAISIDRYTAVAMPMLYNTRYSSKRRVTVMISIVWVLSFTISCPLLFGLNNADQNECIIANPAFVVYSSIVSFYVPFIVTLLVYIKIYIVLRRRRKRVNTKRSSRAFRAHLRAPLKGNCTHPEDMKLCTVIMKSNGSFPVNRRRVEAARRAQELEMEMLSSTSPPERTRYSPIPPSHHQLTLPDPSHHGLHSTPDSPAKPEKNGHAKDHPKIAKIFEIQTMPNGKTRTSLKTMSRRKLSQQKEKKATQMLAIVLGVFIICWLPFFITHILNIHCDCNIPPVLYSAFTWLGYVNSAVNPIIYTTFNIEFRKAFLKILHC
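In this primary screen, negative modulation is detected by tracking calcium flux after an EC80 dopamine challenge in inducible HEK293 T-REx D2 cells preexposed to test compound for 180 s.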
D2 ag-1 = agonists of human D2 dopamine receptor (beta-arrestin). actives 0.084% (n = 360,000). AID 624465. activation, % (no concentration beside the values). DiscoveRx PathHunter D2 beta-arrestin, luminescence, 90 min; 100% = 57 uM dopamine signal; in the data active = activation above about 40%; inconclusive = between about 15% and that limit
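Agonist mode: compounds alone added to overnight-plated D2 PathHunter cells for 90 min at 37 C, with 57 uM final dopamine (EC100) defining full response. Beta-arrestin recruitment detected by chemiluminescent reagent, read after 1 h at ambient temperature.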
D2 PAM-1 = human D2 receptor positive allosteric modulation; P14416; potentiation, % (no concentration beside the values); actives 0.23% (n = 360,000); DiscoveRx D2 beta-arrestin cells, luminescence, 90 min; 100% = 57 uM dopamine signal; in the data active = potentiation above about 50%; inconclusive = mostly about 30% to 49%
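PathHunter beta-arrestin assay in DiscoveRx D2 cells. Compounds were added with an EC20 of dopamine (50 nM final) for 90 min at 37 deg C. Luminescence was read 1 h after detection reagent, with 57 uM dopamine as the EC100 control.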
D2 PAM-2 = D2 dopamine receptor (human) potentiation | HEK293 T-REx D2, calcium flux, EC20 dopamine potentiation | potentiation, % at 10 µM | actives 0.34% (n = 340,000);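 active = potentiation over 3 SD above the plate norm, cut at about 30% in these data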
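Potentiation of an EC20 dopamine calcium response measured kinetically over 180 s, after a preceding 180 s compound-only read flagging agonists. Cells: inducible Hek293 Trex D2 line, 4000/well, cultured overnight at 30 C before dye loading.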
D2 ag-2 = agonists of human D2 dopamine receptor | activation, % at 2 µM | HEK293 T-REx D2 cells, calcium flux agonist mode | actives 0.53% (n = 340,000);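 active = activation over 3 SD above normal in the single-dose calcium agonist read, cut at about 30% in these data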
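Calcium-flux readout, 1 cycle/sec over 180 s following compound pin transfer, in inducible HEK293 Trex D2 cells (force-coupled); dopamine controls included. Positive calcium responses during this window marked compounds as potential agonists.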
Numbers stand for hits; - = inactive; ? = inconclusive; . = no result given. A selection: hits, their analogues and other compounds. The true share with any hit is near 2.4%.

SMILES | D2 antagonist | D2 ag-1 | D2 PAM-1 | D2 PAM-2 | D2 ag-2
COC(=O)/C(=C/c1ccccc1)NC(=O)c1ccco1 | 39 | - | - | - | -
CCOC(=O)C1CCCN(C(=O)Cn2ncn3c(cc4sc(CC)cc43)c2=O)C1 (stereo unspecified) | . | . | . | - | -
CC(C)/C=C1\CC/C(=C\c2ccc(N(C)C)cc2)C1=O | - | - | - | - | 92.1
COc1cccc(OC)c1C(=O)OCC(=O)N1CCC(Cc2ccccc2)CC1 | . | - | - | . | .
CCOc1ccc(NC(=O)/C(C#N)=C/c2ccc(N3CCCC3)c(C)c2)cc1 | 38 | - | - | - | 32
COc1ccc(Cc2nnc(NC(=O)c3c(-c4ccccc4)noc3C)s2)cc1OC | - | . | . | - | -
COCCNC(=O)CSc1nc2cc3c(cc2c(=O)n1CCCCCC(=O)NCCc1ccc(OC)c(OC)c1)OCO3 | . | . | . | - | -
Cc1nnnn1CC(=O)Nc1ccccc1[N+](=O)[O-] | 36.5 | - | - | - | -
CCc1ccc(NC(=O)c2cc(-c3ccco3)on2)cc1 | - | - | - | 52.8 | -
O=C(CCC(=O)N1CCOc2ccc(Cl)cc21)NCCCN1CCOCC1 | - | - | - | - | -
O=S(=O)(c1ccc2ccccc2c1)N1CCOCC1 | - | - | - | - | -
COc1ccc(-n2nc3c(N4CCCC(C(=O)NCCc5ccc(C)cc5)C4)nnc(C)c3c2C)cc1 (stereo unspecified) | . | . | . | - | -
CCN(CC)S(=O)(=O)c1cc(NC(=O)C2CCN(c3ncnc4sc(C)c(C)c34)CC2)ccc1Cl | 36.5 | - | - | - | -
CCc1nnc(NC(=O)c2ccc(COc3ccccc3)o2)s1 | - | - | - | - | -
O=C(NC1CCCCC1)c1ccc(-n2cncn2)c([N+](=O)[O-])c1 | . | - | - | . | .
CC(c1ccco1)N(C(=O)c1ccccc1F)c1ccccn1 (stereo unspecified) | - | - | - | - | -
Cc1cc(Cl)ccc1OCCCC(=O)NCCCn1ccnc1 | 35.7 | - | - | - | -
CC1CCCC(C)N1C(=O)CN1C(=O)C(C)(C)Oc2ccc(C(=O)NC3CCCCC3)cc21 (stereo unspecified) | - | - | - | - | -
CC(=O)Nc1sc(/C(C#N)=C\c2cccc(Cl)c2)nc1-c1ccc(C)cc1 | 30 | - | - | - | 61
N#Cc1c(-c2ccco2)nc(SCc2ccc(F)cc2)[nH]c1=O | - | - | - | - | -
O=C(Nc1nnc(S(=O)(=O)N2CCOCC2)s1)c1ccccc1F | - | - | - | - | -
CN1C(=O)/C(=C\c2ccc(OC(=O)c3ccco3)cc2)SC1=S | 48.1 | - | - | - | -
FC(F)(F)c1cc(-c2ccccc2)nc2nc(N3CCOCC3)sc12 | - | - | - | . | -
O=C(NC(=S)N1CCOCC1)C12CC3CCC(CC(C3)C1)C2 | - | - | - | - | -
COCCNC(=O)c1ccc2c(c1)N(Cc1ccc(C(F)(F)F)cc1)C(=O)c1ccccc1S2 | . | . | . | - | -
SMILES | D2 antagonist | D2 ag-1 | D2 PAM-1 | D2 PAM-2 | D2 ag-2
CCN1CCN(Cc2ccc(NC(=O)c3ccc(C)c(NC(=O)c4c[nH]c5cc(C(F)(F)F)ccc5c4=O)c3)cc2C(F)(F)F)CC1 | 36 | - | - | - | -
COc1ccc(/C=C(/NC(=O)c2cccc([N+](=O)[O-])c2)C(=O)O)cc1OC | 56 | - | - | - | -
O=c1nc(Nc2cccc(Cl)c2)oc2cc(Cl)oc(=O)c12 | 32 | - | - | - | -
CCOc1cc(/C=C2\CCCc3c2nc2ccccc2c3C(=O)O)ccc1OC | 38 | - | - | - | 87
CCc1ccccc1N(C(=O)c1snc(C(N)=O)c1N)C(C(=O)NCC1CCCO1)c1ccc(C)o1 (stereo unspecified) | 33 | - | - | - | -
Cc1ccsc1C(=O)Nc1ccccc1N1CCOCC1 | 38 | - | - | - | -
CC(C)CCNC(=O)CCc1nnc(Cc2c[nH]c3ccccc23)o1 | - | - | - | - | -
O=C(COc1ccc(F)cc1)Nc1nnc(SCc2cc(=O)n3ccccc3n2)s1 | . | . | . | - | .
Fc1ccc(C(c2ccc(F)cc2)N2CCN(C/C=C/c3ccccc3)CC2)cc1 | 65 | - | - | - | -
CCOC(=O)C1CCN(C2CCN(Cc3nc(-c4ccccc4)no3)CC2)CC1 | - | - | - | - | -
CCC(C)(C)n1nnnc1C(c1ccccn1)N1CCCCC1 (stereo unspecified) | 52 | - | - | - | -
Cc1cc(C)cc(N(C(=O)c2sc(C)nc2C)C(C(=O)NCc2ccco2)c2ccccc2)c1 (stereo unspecified) | - | - | - | - | -
COc1ccc2ccccc2c1/C=N/NC(=O)c1ccccc1F | - | - | - | - | -
Cc1ccccc1OCC(=O)Nc1ccc(S(=O)(=O)Nc2ncccn2)cc1 | . | . | . | - | -
O=C1S/C(=C\c2ccc(N3CCOCC3)o2)C(=O)N1c1ccccc1 | - | - | - | - | 31
COc1ccccc1CCNC(=O)C1CC(=O)N(c2ccccc2F)C1 (stereo unspecified) | . | - | - | . | .
COc1cccc(NCc2ccc([N+](=O)[O-])s2)c1 | - | - | 50 | - | -
Cc1ccccc1C(=O)O/N=C(\N)c1ccccc1 | - | ? | - | - | -
CN(C)c1ccc(C(CNC(=O)c2ccc(C(C)(C)C)cc2)N2CCCC2)cc1 (stereo unspecified) | . | . | . | - | -
COc1ccc(/C(C)=N/Nc2nccnc2Cl)cc1 | 35.7 | - | - | - | -
COc1ccc(CCN(C)C(=O)CCNS(=O)(=O)c2ccccc2C(F)(F)F)cc1OC | 34.7 | - | - | - | -
CSc1ccc(CN2CCC2(C)C(=O)NC2CCc3ccccc32)cc1 (stereo unspecified) | . | - | - | . | .
Nc1c2c(nc3ccc(Br)cc13)N(C1CCCCC1)CC2 | 74 | . | . | - | -
COc1ccc2c(c1)c1nc3ccccc3nc1n2CCn1c(=O)oc2ccccc21 | 33.6 | - | - | - | -
CCn1cc(C(=O)OCc2ccccc2)c(=O)c2ccc(C)nc21 | - | - | - | - | -
SMILES | D2 antagonist | D2 ag-1 | D2 PAM-1 | D2 PAM-2 | D2 ag-2
Cc1ccc(-c2c[n+](CC(=O)Nc3c(C)cccc3C)c3n2CCC3)cc1 | - | - | - | - | -
COc1ccc(NC(=O)NCCN2CCN(c3cccc(Cl)c3)CC2)cc1 | 36.1 | - | - | - | -
COc1ccc(Cl)cc1NS(=O)(=O)c1cccc(C(=O)NCC(c2ccco2)N2CCCC2)c1 (stereo unspecified) | 39 | - | - | - | -
O=C(NC(=S)N1CCOCC1)C12CCC3CC(CC(C3)C1)C2 | - | - | - | 31 | -
O=C(CN1CCN(c2ccccc2)CC1)N1CCc2ccccc21 | - | - | - | - | -
CCCC(c1nnnn1CS(=O)(=O)c1ccc(C)cc1)N1CCN(c2ccc(F)cc2)CC1 (stereo unspecified) | 59 | - | - | . | -
O=C(Nc1nc2c(s1)CN(Cc1ccccc1)CC2)c1cccc(S(=O)(=O)N2CCc3ccccc32)c1 | 41 | - | - | - | -
CC(C)Cc1ccc(C(C)C(=O)Nc2ccc(O)cc2)cc1 (stereo unspecified) | 39 | - | - | - | -
Cc1cc(C)cc(OCC(=O)Nc2cccc3cccnc23)c1 | . | . | . | - | -
